Source: the supplement of paper PMC13380429

What was measured:
[1] = test system: Vero E6 infected with SARS-CoV-2; test: morphology score (similarity to uninfected cells); higher = more like uninfected cells; settings: 24 h
[2] = test system: Vero E6 infected with SARS-CoV-2; test: SARS-CoV-2 infection rate relative to infected DMSO; higher = more infection, active = 60 or less; settings: 24 h

Structure (SMILES) | morphology score [1] | SARS-CoV-2 infection rate [2]
O=[N+]([O-])C(Br)(CO)CO [bronopol] (10 µM) | -0.0828 | 108% (inactive)
COCC[n+]1c2c(n(Cc3cnccn3)c1C)C(=O)c1ccccc1C2=O (0.833333 µM) | 0.0783 | 108% (inactive)
CN1[C@@H]2CC[C@H]1C[C@@H](OC(c1ccccc1)c1ccccc1)C2 [benztropine-mesylate] (10 µM) | 0.481 | 84.5% (inactive)
C[C@H]1CN(C[C@H](Cc2ccccc2)C(=O)NCC(=O)O)CC[C@@]1(C)c1cccc(O)c1 [alvimopan] (10 µM) | 0.116 | 106% (inactive)
O=c1cc[nH]c(=O)[nH]1 [uracil] (10 µM) | -0.002 | 108% (inactive)
CCCc1c(OCCCOc2ccc(OCC(=O)O)cc2)ccc(C(C)=O)c1O (10 µM) | 0.0635 | 106% (inactive)
CS(=O)(=O)Nc1ccc2oc3c(OC(F)F)ccc(C(=O)Nc4c(Cl)cncc4Cl)c3c2c1 [oglemilast] (10 µM) | 0.291 | 92% (inactive)
OC(CNCC(O)C1CCc2cc(F)ccc2O1)C1CCc2cc(F)ccc2O1 (configuration not stated) [nebivolol] (10 µM) | 0.0502 | 108% (inactive)
N#Cc1ccccc1OCC(O)CNCCNC(=O)Nc1ccccc1 (configuration not stated) (10 µM) | -0.0291 | 109% (inactive)
O=C(O)CCNc1cc(N2CCc3ccccc3CC2)nc(-c2cccnc2)n1 (10 µM) | 0.165 | 108% (inactive)
Nc1ccncc1 [dalfampridine] (10 µM) | 0.0807 | 103% (inactive)
Cc1c(Cl)cccc1Nc1ccccc1C(=O)O [tolfenamic-acid] (10 µM) | 0.00971 | 110% (inactive)
Clc1ccc2c(c1)N=C(N1CCNCC1)c1ccccc1N2 [desmethylclozapine] (10 µM) | 0.467 | 53.5% (active)
Cc1cccc(Nc2cc(Cl)nc(SCC(=O)O)n2)c1C [pirinixic-acid] (10 µM) | 0.0216 | 108% (inactive)
CN(C)Cc1ccc(-c2nc3cccc4c3n2CCNC4=O)cc1 (10 µM) | 0.092 | 97.5% (inactive)
CCCC1(CCC)CCC2(CCN(CCCN(CC)CC)C2)CC1 [atiprimod] (0.833333 µM) | 0.283 | 82.5% (inactive)
Cc1onc(-c2c(Cl)cccc2Cl)c1C(=O)N[C@@H]1C(=O)N2[C@@H]1SC(C)(C)[C@@H]2C(=O)O [dicloxacillin] (10 µM) | 0.0315 | 115% (inactive)
CCCN1C[C@H](CSC)C[C@@H]2c3cccc4[nH]cc(c34)C[C@H]21 [pergolide] (10 µM) | 0.343 | 78% (inactive)
Cc1cccn2c(=O)c(/C=C(\C#N)c3nc4ccccc4s3)c(Oc3ccc(F)cc3)nc12 (10 µM) | 0.0128 | 102% (inactive)
NCCCC[C@H](NC(=O)[C@@H]1CCCN1C(=O)[C@@H]1CSSC[C@H](N)C(=O)N[C@@H](Cc2ccc(O)cc2)C(=O)N[C@@H](Cc2ccccc2)C(=O)N[C@@H](CCC(N)=O)C(=O)N[C@@H](CC(N)=O)C(=O)N1)C(=O)NCC(N)=O [lypressin] (10 µM) | 0.164 | 91% (inactive)
NC(=O)c1ncn([C@@H]2O[C@H](CO)[C@@H](O)[C@H]2O)n1 [ribavirin] (10 µM) | 0.0157 | 97.5% (inactive)

Structure (SMILES) | morphology score [1] | SARS-CoV-2 infection rate [2]
O=c1cccc2n1C[C@@H]1CNC[C@H]2C1 [cytisine] (10 µM) | 0.0351 | 114% (inactive)
CCC(CC)O[C@@H]1C=C(C(=O)O)C[C@H](N)[C@H]1NC(C)=O [oseltamivir-carboxylate] (10 µM) | -0.0548 | 102% (inactive)
O=C(NC(O)C(Cl)(Cl)Cl)NC(O)C(Cl)(Cl)Cl (configuration not stated) [dicloralurea] (10 µM) | 0.108 | 106% (inactive)
COc1cc(NC(C)CCCN)c2ncccc2c1 (configuration not stated) [primaquine] (10 µM) | 0.491 | 76.5% (inactive)
CCOc1cc(C(C)(C)C)ccc1C1=N[C@@](C)(c2ccc(Cl)cc2)[C@@](C)(c2ccc(Cl)cc2)N1C(=O)N1CCN(CCCS(C)(=O)=O)CC1 (10 µM) | -0.0507 | 104% (inactive)
CN(C)c1ccc(/C=C2\C(=O)Nc3ccccc32)cc1 (10 µM) | 0.175 | 101% (inactive)
CC(=O)N1CCC(NC(=O)c2ccc(F)cc2)CC1 (10 µM) | 0.0529 | 110% (inactive)
O=C(Cc1cccc(OC(F)(F)F)c1)Nc1ccc(CCCCc2nnc(NC(=O)Cc3ccccn3)s2)nn1 (10 µM) | -0.0099 | 104% (inactive)
CC1(C)[C@@H]2C[C@@H](O)[C@@](C)(O)[C@H]1C2 [2,3-cis/exo-pinanediol] (10 µM) | 0.0892 | 95.5% (inactive)
NC12CC3CC(CC(C3)C1)C2 [amantadine] (10 µM) | -0.265 | 110% (inactive)
C[N+](C)(C)CCOC(N)=O [carbachol] (10 µM) | -0.148 | 101% (inactive)
CN1CC[C@@]2(C)c3cc(O)ccc3N(C)[C@@H]12 [eseroline-(-)] (10 µM) | 0.137 | 97% (inactive)
COc1ccc(Cc2nccc3cc(OC)c(OC)cc23)cc1OC [papaverine] (10 µM) | 0.169 | 105% (inactive)
Cc1ccc(NC(=O)C2(c3ccc4c(c3)OC(F)(F)O4)CC2)nc1-c1cccc(C(=O)O)c1 [lumacaftor] (10 µM) | 0.0696 | 114% (inactive)
Cc1cc(O)c(-c2ccc([C@@H](C)CN)cc2)c2c1[nH]c(=O)c1sccc12 (0.833333 µM) | -0.046 | 95% (inactive)
COC(=O)C1=C(C#N)NC(C)=C(C(=O)OC(C)C)C1c1cccc([N+](=O)[O-])c1 (configuration not stated) [nilvadipine] (10 µM) | -0.0761 | 106% (inactive)
COC(=O)Nc1ccc(-c2nc(N3CCOCC3)c3cnn(C4CCN(Cc5cccnc5)CC4)c3n2)cc1 (10 µM) | -0.198 | 104% (inactive)
CCOC(=O)c1cncn1[C@H](C)c1ccccc1 [etomidate] (10 µM) | -0.0479 | 110% (inactive)
N=C1CCCN1Cc1[nH]c(=O)[nH]c(=O)c1Cl [tipiracil] (10 µM) | -0.0802 | 106% (inactive)
C[C@]12CCC(=O)C=C1CC[C@@H]1[C@@H]2C(=O)C[C@]2(C)C(=O)CC[C@@H]12 [adrenosterone] (10 µM) | -0.109 | 97.5% (inactive)
C1CCN2C[C@@H]3C[C@@H](CN4CCCC[C@@H]34)[C@H]2C1 [sparteine-sulfate] (10 µM) | 0.00477 | 112% (inactive)

Structure (SMILES) | morphology score [1] | SARS-CoV-2 infection rate [2]
CCS(=O)(=O)N(C)[C@H]1c2cc(C#N)ccc2OC(C)(C)[C@@H]1O [chromanol-293B-(-)-[3R,4S]] (10 µM) | 0.135 | 104% (inactive)
Oc1ccc(O)cc1 [hydroquinone] (10 µM) | 0.00582 | 108% (inactive)
CC(C)Cc1ccc(C(C)C(=O)O)cc1 (configuration not stated) [ibuprofen] (10 µM) | 0.0447 | 108% (inactive)
C[C@]12C=CC(=O)C=C1CC[C@@H]1[C@@H]2C(=O)C[C@@]2(C)[C@H]1CC[C@]2(O)C(=O)CO [prednisone] (10 µM) | -0.177 | 108% (inactive)
C=CC(=O)Nc1cccc(Nc2nc(Nc3ccc(N4CCN(C(C)=O)CC4)cc3OC)ncc2C(F)(F)F)c1 [rociletinib] (10 µM) | -0.408 | 106% (inactive)
CCO[C@@H](Cc1ccc(OCCc2ccc(OS(C)(=O)=O)cc2)cc1)C(=O)O [tesaglitazar] (10 µM) | 0.194 | 110% (inactive)
CC1(C)OC(=O)NC1=O [dimethadione] (10 µM) | -0.0571 | 102% (inactive)
OCC(Br)(Br)Br [tribromoethanol] (10 µM) | -0.0304 | 118% (inactive)
CN(C)C(=O)Oc1cccc([N+](C)(C)C)c1 [neostigmine] (10 µM) | -0.107 | 112% (inactive)
COc1cccc2c1C(=O)c1c(O)c3c(c(O)c1C2=O)C[C@@](O)(C(=O)CO)C[C@@H]3O[C@H]1C[C@H](N2CCO[C@H](OC)C2)[C@H](O)[C@H](C)O1 [nemorubicin] (0.833333 µM) | 0.0228 | 108% (inactive)
Cc1cncc(CN2CCC(=C3c4ccc(Cl)cc4CCc4cccnc43)CC2)c1 [rupatadine] (10 µM) | -0.0273 | 108% (inactive)
O=C1CC2(CCCC2)CC(=O)N1CCNC[C@H]1COc2ccccc2O1 (10 µM) | -0.0647 | 113% (inactive)
C[C@@]1(O)[C@H](O)[C@@H](CO)O[C@H]1n1ccc(N)nc1=O (10 µM) | 0.0553 | 103% (inactive)
COC(=O)Nc1nc2cc(C(=O)c3ccc(F)cc3)ccc2[nH]1 [flubendazole] (10 µM) | 0.13 | 98% (inactive)
CCOC(=O)Nc1ccc2c(c1)N(C(=O)CCN(CC)CC)c1ccccc1S2 [ethacizin] (10 µM) | 0.00909 | 112% (inactive)
O.O.O.O.O=C([O-])CC(O)(CC(=O)[O-])C(=O)[O-].[Li+].[Li+].[Li+] [lithium-citrate] (10 µM) | 0.239 | 89% (inactive)
CC(C)CCNc1ncccc1C(=O)N1CCN(Cc2ccccc2)CC1 (10 µM) | -0.0116 | 114% (inactive)
CCC1=C[C@@H]2CN(C1)Cc1c([nH]c3ccccc13)[C@@](C(=O)OC)(c1cc3c(cc1OC)N(C)[C@H]1[C@@](O)(C(=O)OC)[C@H](OC(C)=O)[C@]4(CC)C=CCN5CC[C@]31[C@@H]54)C2 [vinorelbine] (10 µM) | -0.193 | 115% (inactive)
Cc1ccccc1C(C(=O)NC1CCCCC1)N(C(=O)Cn1ccnc1C)c1cccc(F)c1 (configuration not stated) (10 µM) | 0.177 | 108% (inactive)
